Experimental data: PubChem BioAssay AID504652 (National Center for Advancing Translational Sciences (NCATS), 2011)
Screen size: about 360,000 compounds; about 11,000 (3.1%) were called active. The full list was thinned out, with actives kept by preference. Unmarked numbers belong to inactive results. No stated cut-off is given here; in the data, active means activity change below about -30%; inactive means the rest.
On the % scale 0 is the no-effect control and ±100 the full control effect.

The compounds below were run against D(1A) dopamine receptor (Homo sapiens) (UniProt P21728) (assay: Antagonist of Human D 1 Dopamine Receptor: qHTS). Settings: HEK293 TREx D1 cells, calcium flux, dopamine EC80; at 10 µM; hits give low values.
Sequence of D(1A) dopamine receptor (Homo sapiens) (P21728 whole entry, looked up): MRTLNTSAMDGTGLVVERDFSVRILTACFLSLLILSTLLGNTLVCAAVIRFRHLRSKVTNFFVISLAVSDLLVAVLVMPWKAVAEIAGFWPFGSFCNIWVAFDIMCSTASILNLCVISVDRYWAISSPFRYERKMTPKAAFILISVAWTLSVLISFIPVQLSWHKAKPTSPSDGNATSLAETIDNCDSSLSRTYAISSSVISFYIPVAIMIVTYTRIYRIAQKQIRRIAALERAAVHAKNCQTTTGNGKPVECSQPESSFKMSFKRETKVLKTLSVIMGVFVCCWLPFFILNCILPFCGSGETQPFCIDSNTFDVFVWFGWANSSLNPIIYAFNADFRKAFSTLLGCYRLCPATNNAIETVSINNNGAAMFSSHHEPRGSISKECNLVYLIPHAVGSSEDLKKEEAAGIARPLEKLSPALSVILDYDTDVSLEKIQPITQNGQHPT
How it was run: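 Allosteric or orthosteric antagonism assessed as attenuation of the calcium response to EC80 dopamine, added 180 s after compound, in induced HEK293 Trex D1 cells loaded with no-wash calcium dye.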
With `O=C(Nc1cc(C(F)(F)F)ccc1Cl)c1cc2nc(-c3ccc4c(c3)OCO4)cc(C(F)(F)F)n2n1` the activity change, negative = inhibition was 12.4%.
`O=C(Nc1ccc2c(c1)OCO2)C1CC1(Cl)Cl` (stereo not drawn) gave an activity change, negative = inhibition of -9.18%.
`Cc1ccc2nc(N3CCN(c4cccc(Cl)c4)CC3)c3nnnn3c2c1` showed an activity change, negative = inhibition of -5.5%.
`C/C(=C/c1ccccc1)C(=O)N1CCN(c2ccccc2)CC1` was tested, and the activity change, negative = inhibition was -2.86%.
Compound `CC(C)NC(=O)NC(=O)CSc1nnc(-c2ccccc2F)n1N` has an activity change, negative = inhibition of 2.73%.
`COc1ccc(Cl)cc1S(=O)(=O)N1CCC(c2ccncc2)CC1` gave an activity change, negative = inhibition of 8.07%.
Work on `Brc1ccc(-c2csc(N/N=C/c3cccnc3)n2)cc1` yielded an activity change, negative = inhibition of -16.3%.
`Cc1oc(C)c(C(=O)NCCCC(=O)O)c1C(=O)NCCCC(=O)O` gave an activity change, negative = inhibition of 1.94%.
`Cc1ccccc1C(=O)Nc1cc(C)c(O)c(-c2nc3ccccc3o2)c1` was tested, and the activity change, negative = inhibition was 5.18%.
For `O=C(NCCCN1CCN(c2ccc(F)cc2)CC1)Nc1ccc([N+](=O)[O-])cc1`, the activity change, negative = inhibition was -54.6% (active).
Work on `CCOC(=O)c1scc(-c2ccccc2)c1S(=O)(=O)Nc1ccccc1F` yielded an activity change, negative = inhibition of -3.82%.
`CC(C)c1ccc(Cn2c(COc3ccccc3)nc3ccccc32)cc1` gave an activity change, negative = inhibition of 0.116%.
`COc1ccc(CCNC(=O)CN2CCC(n3nnc4cc(F)ccc43)CC2)cc1OC` showed an activity change, negative = inhibition of -3.98%.
With `Cc1cccc(N2CCN(S(=O)(=O)c3ccc4[nH]c5c(c4c3)CCCCC5)CC2)c1C` the activity change, negative = inhibition was 0.754%.
`COc1ccc(CNC(=O)CCc2c(C)nn(-c3ccc(N4CCCC4)nn3)c2C)cc1` gave an activity change, negative = inhibition of 8.22%.
For `Cc1ccc(C(=O)N2CCc3cc(CNC(=O)c4ccc(Br)cc4)ccc32)cc1`, the activity change, negative = inhibition was 3.02%.
`COc1ccc(NC(=O)c2ccc3nc(CCc4ccccc4)oc3c2)c(OC)c1` showed an activity change, negative = inhibition of 0.958%.
In the case of `COc1ccc(OCC(=O)Nc2nnc(-c3ccco3)s2)cc1`, the activity change, negative = inhibition was -88.7% (active).
`Cc1ccc(NC(=O)c2ccn(C(=O)Nc3ccccc3)n2)c(C)c1` was tested, and the activity change, negative = inhibition was 4.19%.
`O=C(Nc1ncccc1O)c1ccc(C(=O)c2ccccc2)cc1` was tested, and the activity change, negative = inhibition was -8.68%.
`COc1ccc(CN2C(=O)C(NC(=O)c3cccc(C)c3)(C(F)(F)F)N=C2c2ccccc2)cc1` (stereo not drawn) showed an activity change, negative = inhibition of 2.79%.
`COc1ccc(OC)c(NC(=O)C2CCCN(S(=O)(=O)c3ccc4c(c3)CCCC(=O)N4)C2)c1` (stereo not drawn) was tested, and the activity change, negative = inhibition was -38.1% (active).
`O=C(COC(=O)c1cccc(Cl)c1)Nc1ccc2[nH]c(=O)[nH]c2c1` was tested, and the activity change, negative = inhibition was 2.99%.
`Cc1nn(CC(=O)O)c(=O)c2cc3cc(F)ccc3n12` gave an activity change, negative = inhibition of 16.8%.
Compound `Cc1ccc(NC(=O)CCCNC(=O)c2ccc(Cl)cc2)cc1S(=O)(=O)N1CCCCC1` has an activity change, negative = inhibition of 35.4%.
In the case of `CCOC(=O)c1ccc(NC(=O)Cn2c(=O)n(-c3ccc(C)cc3)c(=O)c3c2cnn3C)cc1`, the activity change, negative = inhibition was -7.04%.
`O=c1cc(CSc2ncn[nH]2)[nH]c2ccc(F)cc12` was tested, and the activity change, negative = inhibition was 10.4%.
`COc1ccccc1OCCC(=O)OCC(=O)NC(=O)NC(C)(C)C` showed an activity change, negative = inhibition of -0.18%.
Work on `COc1ccc(/C(O)=C2/C(=O)C(=O)N(CC3CCCO3)C2c2ccc(OC)c(OC)c2)cc1` (stereo not drawn) yielded an activity change, negative = inhibition of -3.45%.
`O=C(NCCC1=CCCCC1)c1ccc2c(c1)N(Cc1ccccc1F)C(=O)c1ccccc1S2(=O)=O` gave an activity change, negative = inhibition of -12.5%.
With `COc1ccc(Cn2ccn(CC(=O)Nc3cc(C)ccc3C)c(=O)c2=O)cc1` the activity change, negative = inhibition was 10.1%.
For `Cc1cccc(OCC(=O)NCC(=O)N/N=C/c2ccc(N(C)C)cc2)c1`, the activity change, negative = inhibition was -31.7% (active).
`NC(=O)C1CCN(C(=O)c2cccc(NC(=O)c3nsc4ccccc34)c2)CC1` was tested, and the activity change, negative = inhibition was 7.53%.
For `CC(CNc1ccc([N+](=O)[O-])cc1)NC(=O)c1ccccc1Br` (stereo not drawn), the activity change, negative = inhibition was -2.12%.
`Cc1ccc2c(=O)c(C(=O)c3ccc(F)cc3)cn(CC(=O)NC3CCCCC3)c2n1` showed an activity change, negative = inhibition of -3.19%.
`COc1ccc(C)cc1NC(=O)CSc1ccc(Cl)cc1` gave an activity change, negative = inhibition of 3.7%.
In the case of `O=S(=O)(c1ccc2nc(NCc3ccccc3Cl)ccc2c1)N1CCCCC1`, the activity change, negative = inhibition was 7.22%.
Work on `CCCOn1c(-n2nc(C)cc2C)nc2ccccc2c1=O` yielded an activity change, negative = inhibition of -4.18%.
`C#CCCCc1nc2ccccc2c(=O)n1N` showed an activity change, negative = inhibition of 3.38%.
With `O=C(c1ccc2c(c1)N(Cc1ccccc1)C(=O)c1ccccc1S2(=O)=O)N1CCCC1` the activity change, negative = inhibition was 1.23%.
Compound `Cc1ccc(C)c(S(=O)(=O)Nc2cc(C)on2)c1` has an activity change, negative = inhibition of -1.84%.
`CCCCN1C(=O)C(C)=C(C)C1OCCc1ccc(OC)c(OC)c1` (stereo not drawn) showed an activity change, negative = inhibition of 2.6%.
In the case of `CN(CC1CCCO1)S(=O)(=O)c1ccc(C(=O)Nc2ccc([N+](=O)[O-])cc2)cc1` (stereo not drawn), the activity change, negative = inhibition was -32.3% (active).
In the case of `N#Cc1nc(-c2ccc(OCc3ccccc3)cc2)oc1NCCCN1CCOCC1`, the activity change, negative = inhibition was -46.5% (active).
`Cc1ccc(S(=O)(=O)N(CC(=O)Nc2ccc(Cl)cc2Cl)c2ccccc2C)cc1` was tested, and the activity change, negative = inhibition was -14.7%.
In the case of `O=Cc1c(N2CCN(c3cccc(Cl)c3)CC2)nc2ccccn2c1=O`, the activity change, negative = inhibition was -43.5% (active).
`CCOc1ccc(NC(=O)CCc2c(C)nn(-c3ccc(N4CCCC4)nn3)c2C)cc1` gave an activity change, negative = inhibition of 4.71%.
For `COc1cccc(CNS(=O)(=O)c2ccc3c(c2)CC(C)N3C(C)=O)c1` (stereo not drawn), the activity change, negative = inhibition was -35% (active).
`CCOC(=O)c1ccc(CSc2nnc3cc(C)c4ccccc4n23)cc1` was tested, and the activity change, negative = inhibition was 11.8%.
`Cn1nnnc1Sc1ncnc2scc(-c3ccccc3[N+](=O)[O-])c12` gave an activity change, negative = inhibition of -0.145%.
In the case of `O=C(CSc1nccn1Cc1ccc(Cl)cc1)NCc1ccccc1`, the activity change, negative = inhibition was -34.5% (active).
For `COc1ccc(C(=O)N(Cc2ccccc2)c2ccc(C)cc2)cc1S(=O)(=O)N1CCOCC1`, the activity change, negative = inhibition was 8.42%.
`CCCCc1ccc(NC(=O)NCc2cccnc2)cc1` gave an activity change, negative = inhibition of 19%.
With `Cc1ccc(NC(=O)c2cn3c4c(ccc(Cl)c4c2=O)OC(C)C3)cc1C` (stereo not drawn) the activity change, negative = inhibition was -1.66%.
For `CCCOc1ccc(C(=O)Nc2ccc3oc(-c4cccc(Cl)c4Cl)nc3c2)cc1`, the activity change, negative = inhibition was 6.25%.
In the case of `N=C(N)SCc1cccc2ccccc12`, the activity change, negative = inhibition was -51.9% (active).
`CC(C)(O)C#Cc1ccc(CN2CCC(CO)(CCc3ccccc3)CC2)cc1` gave an activity change, negative = inhibition of 10.7%.
`COc1ccc(C2CC(=O)NC(=O)C2)cc1` gave an activity change, negative = inhibition of 6.98%.
